# Tests used:
# [1] = molecular target: Leukocyte tyrosine kinase receptor (Homo sapiens) (UniProt P29376); conditions: at 1 µM;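 note: each value is the mean inhibition of LTK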
# [2] = molecular target: Tyrosine-protein kinase Lyn (Homo sapiens) (UniProt P07948); conditions: at 0.1 µM
# [3] = molecular target: Tyrosine-protein kinase Lyn (Homo sapiens) (UniProt P07948); conditions: at 1 µM
# [4] = molecular target: Tyrosine-protein kinase Lyn (Homo sapiens) (UniProt P07948); conditions: at 0.1 µM; remark: listed apart in the source
# [5] = molecular target: Tyrosine-protein kinase Lyn (Homo sapiens) (UniProt P07948); conditions: at 1 µM; remark: listed apart in the source
# [6] = molecular target: T1, Tyrosine-protein kinase Mer (Homo sapiens) (UniProt Q12866); conditions: at 0.1 µM
# T1 sequence (whole entry): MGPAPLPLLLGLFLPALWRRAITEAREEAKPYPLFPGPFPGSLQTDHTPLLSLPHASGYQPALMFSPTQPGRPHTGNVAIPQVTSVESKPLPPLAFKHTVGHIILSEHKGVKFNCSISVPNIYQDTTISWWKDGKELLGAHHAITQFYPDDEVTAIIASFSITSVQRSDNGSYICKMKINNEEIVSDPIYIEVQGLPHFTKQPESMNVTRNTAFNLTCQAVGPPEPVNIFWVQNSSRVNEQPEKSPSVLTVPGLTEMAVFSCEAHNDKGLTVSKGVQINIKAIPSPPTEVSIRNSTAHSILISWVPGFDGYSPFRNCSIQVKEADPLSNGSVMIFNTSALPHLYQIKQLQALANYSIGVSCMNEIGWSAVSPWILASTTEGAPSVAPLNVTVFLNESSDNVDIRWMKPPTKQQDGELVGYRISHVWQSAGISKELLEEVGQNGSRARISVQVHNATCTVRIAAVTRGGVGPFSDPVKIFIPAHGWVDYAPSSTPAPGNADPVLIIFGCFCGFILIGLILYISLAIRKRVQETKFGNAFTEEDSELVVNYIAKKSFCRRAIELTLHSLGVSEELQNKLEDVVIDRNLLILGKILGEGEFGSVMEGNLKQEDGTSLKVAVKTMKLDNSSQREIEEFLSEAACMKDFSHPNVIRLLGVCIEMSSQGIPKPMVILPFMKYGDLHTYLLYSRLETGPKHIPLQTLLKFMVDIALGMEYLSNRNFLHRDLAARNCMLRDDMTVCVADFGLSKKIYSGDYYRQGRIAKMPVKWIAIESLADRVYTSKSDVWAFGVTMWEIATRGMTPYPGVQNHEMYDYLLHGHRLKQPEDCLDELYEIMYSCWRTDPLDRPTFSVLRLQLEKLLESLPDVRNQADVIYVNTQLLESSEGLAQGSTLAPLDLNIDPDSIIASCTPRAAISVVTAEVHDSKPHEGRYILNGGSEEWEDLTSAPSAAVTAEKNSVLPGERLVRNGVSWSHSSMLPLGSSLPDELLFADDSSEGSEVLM
# [7] = molecular target: T1, Tyrosine-protein kinase Mer (Homo sapiens); conditions: at 1 µM
# [8] = molecular target: Hepatocyte growth factor receptor (Homo sapiens) (UniProt P08581); conditions: at 0.1 µM
# Sequence of Hepatocyte growth factor receptor (Homo sapiens) (P08581 whole entry): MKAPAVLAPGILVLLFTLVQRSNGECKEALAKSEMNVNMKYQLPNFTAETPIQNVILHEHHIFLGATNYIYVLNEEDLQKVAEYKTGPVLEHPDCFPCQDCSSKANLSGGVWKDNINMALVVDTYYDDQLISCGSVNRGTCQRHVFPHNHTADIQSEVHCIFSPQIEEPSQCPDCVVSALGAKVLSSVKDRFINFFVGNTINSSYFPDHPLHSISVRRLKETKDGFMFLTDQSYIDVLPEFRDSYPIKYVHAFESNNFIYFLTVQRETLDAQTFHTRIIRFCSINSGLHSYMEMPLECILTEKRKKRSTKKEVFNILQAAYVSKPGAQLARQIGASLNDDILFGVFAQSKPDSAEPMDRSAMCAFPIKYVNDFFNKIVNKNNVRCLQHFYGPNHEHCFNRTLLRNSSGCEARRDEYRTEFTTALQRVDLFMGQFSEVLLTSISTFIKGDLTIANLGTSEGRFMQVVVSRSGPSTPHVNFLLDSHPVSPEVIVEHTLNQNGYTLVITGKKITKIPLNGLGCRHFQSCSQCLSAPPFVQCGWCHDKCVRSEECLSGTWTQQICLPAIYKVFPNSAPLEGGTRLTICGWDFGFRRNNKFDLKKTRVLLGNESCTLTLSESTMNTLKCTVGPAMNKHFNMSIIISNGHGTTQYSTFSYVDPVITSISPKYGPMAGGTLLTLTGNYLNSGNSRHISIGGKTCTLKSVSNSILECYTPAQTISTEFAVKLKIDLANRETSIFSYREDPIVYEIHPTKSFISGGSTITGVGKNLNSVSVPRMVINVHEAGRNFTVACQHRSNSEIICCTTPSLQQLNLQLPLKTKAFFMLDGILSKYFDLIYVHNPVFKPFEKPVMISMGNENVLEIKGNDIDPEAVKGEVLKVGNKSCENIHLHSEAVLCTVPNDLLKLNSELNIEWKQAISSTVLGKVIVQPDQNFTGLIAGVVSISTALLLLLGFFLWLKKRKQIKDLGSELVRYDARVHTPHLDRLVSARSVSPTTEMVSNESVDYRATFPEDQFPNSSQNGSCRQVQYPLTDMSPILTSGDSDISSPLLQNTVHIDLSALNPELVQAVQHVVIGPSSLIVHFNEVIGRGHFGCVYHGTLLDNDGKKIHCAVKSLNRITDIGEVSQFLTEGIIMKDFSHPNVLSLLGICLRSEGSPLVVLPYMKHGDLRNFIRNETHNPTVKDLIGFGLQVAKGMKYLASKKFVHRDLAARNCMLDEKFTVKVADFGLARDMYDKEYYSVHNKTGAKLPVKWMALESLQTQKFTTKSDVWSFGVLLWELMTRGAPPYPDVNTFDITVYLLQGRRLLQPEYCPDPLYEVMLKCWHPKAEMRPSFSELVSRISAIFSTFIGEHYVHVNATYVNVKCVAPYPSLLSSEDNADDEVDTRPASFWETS
# [9] = molecular target: Hepatocyte growth factor receptor (Homo sapiens) (UniProt P08581); conditions: at 1 µM
# [10] = molecular target: T2, Muscle, skeletal receptor tyrosine-protein kinase (Homo sapiens) (UniProt O15146); conditions: at 0.1 µM;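 note: values are mean inhibition of MuSK from the GSK PKIS kinase screening panel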
# T2 sequence (whole entry): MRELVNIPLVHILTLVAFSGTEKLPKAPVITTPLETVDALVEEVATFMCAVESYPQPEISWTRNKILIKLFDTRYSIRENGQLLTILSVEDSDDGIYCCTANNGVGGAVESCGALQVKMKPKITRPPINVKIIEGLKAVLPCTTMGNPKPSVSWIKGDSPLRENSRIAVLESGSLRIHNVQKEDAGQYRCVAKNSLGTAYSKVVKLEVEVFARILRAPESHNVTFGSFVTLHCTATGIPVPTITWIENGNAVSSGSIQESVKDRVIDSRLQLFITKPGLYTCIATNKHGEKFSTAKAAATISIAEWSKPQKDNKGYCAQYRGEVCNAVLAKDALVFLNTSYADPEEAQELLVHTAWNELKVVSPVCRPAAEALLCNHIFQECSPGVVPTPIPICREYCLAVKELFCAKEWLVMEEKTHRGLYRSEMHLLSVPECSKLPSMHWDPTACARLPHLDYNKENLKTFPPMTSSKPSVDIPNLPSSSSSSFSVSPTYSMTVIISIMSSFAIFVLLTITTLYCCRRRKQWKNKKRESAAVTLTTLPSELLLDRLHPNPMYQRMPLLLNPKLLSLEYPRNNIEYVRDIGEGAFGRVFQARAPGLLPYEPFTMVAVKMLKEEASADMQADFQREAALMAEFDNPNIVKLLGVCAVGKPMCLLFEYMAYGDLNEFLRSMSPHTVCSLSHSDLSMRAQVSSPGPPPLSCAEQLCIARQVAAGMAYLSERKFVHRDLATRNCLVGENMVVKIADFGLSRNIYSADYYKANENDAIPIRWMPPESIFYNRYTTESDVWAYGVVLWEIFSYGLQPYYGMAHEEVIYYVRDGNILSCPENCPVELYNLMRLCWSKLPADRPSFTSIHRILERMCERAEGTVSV
# Sequence of Leukocyte tyrosine kinase receptor (Homo sapiens) (P29376 whole entry): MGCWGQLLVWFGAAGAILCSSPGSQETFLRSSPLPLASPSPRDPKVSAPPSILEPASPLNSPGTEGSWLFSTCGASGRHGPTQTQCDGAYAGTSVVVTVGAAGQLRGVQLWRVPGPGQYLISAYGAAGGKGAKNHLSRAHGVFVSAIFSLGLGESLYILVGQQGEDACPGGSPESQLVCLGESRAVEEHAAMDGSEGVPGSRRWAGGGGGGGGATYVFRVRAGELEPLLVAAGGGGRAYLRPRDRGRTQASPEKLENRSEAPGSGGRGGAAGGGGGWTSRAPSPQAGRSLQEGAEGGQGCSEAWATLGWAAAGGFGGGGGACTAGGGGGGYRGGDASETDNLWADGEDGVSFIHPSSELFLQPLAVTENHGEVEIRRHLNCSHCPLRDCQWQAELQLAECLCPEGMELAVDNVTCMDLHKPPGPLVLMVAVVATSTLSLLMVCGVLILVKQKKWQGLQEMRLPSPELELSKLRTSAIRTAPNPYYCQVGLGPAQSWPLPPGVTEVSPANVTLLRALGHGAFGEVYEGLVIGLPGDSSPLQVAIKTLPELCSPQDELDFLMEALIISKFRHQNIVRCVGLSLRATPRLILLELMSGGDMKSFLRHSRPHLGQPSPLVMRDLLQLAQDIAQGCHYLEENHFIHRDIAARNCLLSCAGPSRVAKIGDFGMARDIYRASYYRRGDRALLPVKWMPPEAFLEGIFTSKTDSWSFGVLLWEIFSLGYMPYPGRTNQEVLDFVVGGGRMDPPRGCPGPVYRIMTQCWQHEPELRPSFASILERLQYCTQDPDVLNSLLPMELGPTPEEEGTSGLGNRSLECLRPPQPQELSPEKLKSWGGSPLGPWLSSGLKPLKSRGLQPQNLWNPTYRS
# Sequence of Tyrosine-protein kinase Lyn (Homo sapiens) (P07948 2-512 limits assumed): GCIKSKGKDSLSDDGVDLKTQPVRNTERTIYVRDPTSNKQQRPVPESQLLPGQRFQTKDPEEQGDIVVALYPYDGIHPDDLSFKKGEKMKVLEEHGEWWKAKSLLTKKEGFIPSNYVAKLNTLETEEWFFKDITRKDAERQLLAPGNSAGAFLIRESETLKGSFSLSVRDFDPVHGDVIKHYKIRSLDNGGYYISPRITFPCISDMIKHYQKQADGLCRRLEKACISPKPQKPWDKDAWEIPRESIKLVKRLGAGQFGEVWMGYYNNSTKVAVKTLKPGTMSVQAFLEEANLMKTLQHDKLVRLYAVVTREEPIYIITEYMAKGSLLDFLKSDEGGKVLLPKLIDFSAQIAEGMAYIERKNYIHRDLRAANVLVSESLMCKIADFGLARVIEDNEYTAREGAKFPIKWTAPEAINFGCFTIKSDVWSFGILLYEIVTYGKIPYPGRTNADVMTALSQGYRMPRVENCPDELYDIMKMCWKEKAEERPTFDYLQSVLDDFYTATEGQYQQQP
SMILES,inhibition [1] [%],inhibition [2] [%],inhibition [3] [%],inhibition [4] [%],inhibition [5] [%],inhibition [6] [%],inhibition [7] [%],inhibition [8] [%],inhibition [9] [%],inhibition [10] [%]
CC(=O)Nc1cccc(C#Cc2cncnc2Nc2ccc(OCc3cccc(F)c3)c(Cl)c2)c1,0.9,1.26,1.6,1.1,0.14,1.62,2.65,4.11,1.83,2.39
CN(C)CCOc1ccc(-c2nc(-c3ccncc3)c(-c3ccc4c(c3)CC/C4=N\O)[nH]2)cc1,8.56,6.26,8.56,2.81,6.8,0.89,4.76,3.76,13.3,2.95
Fc1ccc(-c2nn3ncccc3c2-c2ccnc(Nc3ccc4c(c3)OCCO4)n2)cc1,5.5,32.5,78.8,26,72.7,5.86,31.5,4.89,10.7,3.02
NS(=O)(=O)c1ccc(Nc2ncc(-c3ccccc3)o2)cc1,6.46,5.4,12.4,2.72,9.48,2.4,5.27,1.7,-0.71,3.44
CCn1cc(-c2ccnc3[nH]ccc23)c(-c2cccc(NC(=O)Nc3ccc(OCc4ccccc4)cc3)c2)n1,-0.91,5.25,19.4,2.62,13.6,0.66,8.39,9.54,46.4,-1.52
COc1ccc2[nH]c3c4[nH]c5ccc(OC)cc5c4c4c(c3c2c1)C(=O)NC4=O,78.3,10.8,35.3,7.67,31.5,10.7,50.1,10.5,19.8,4.97
COc1cccc(-c2c[nH]c3c(N/N=C/c4ccncc4)ncnc23)c1,2.09,40.1,83.3,33.8,81.8,2.09,15.7,4.89,27.3,13.4
Cc1cccc2c1NC(=O)/C2=N\Nc1ccc(S(N)(=O)=O)cc1,2,3.38,5.9,1.15,2.52,1.25,2.98,4.07,-0.51,2.77
COc1cc2c(cc1Nc1nc(Nc3ccsc3C(N)=O)c3cc[nH]c3n1)N(C(=O)CN(C)C)CCC2(C)C,96.3,4.53,4.24,2.04,2.4,3.14,16.1,5.6,23.1,14.8
CCNC(=O)O[C@H]1CN[C@H](C#Cc2cc3ncnc(Nc4ccc(OCc5cccc(F)c5)c(Cl)c4)c3s2)C1,2.99,5.67,3.68,2.23,1.7,0.26,7.09,3.78,1.15,2.4
Cc1cccc(Nc2ncc(-c3ccccc3)o2)c1,2.88,3.9,8.28,2.22,7.24,3.9,2.26,3.88,2.78,0.01
CN1CCC(n2cnc(-c3ccc(F)cc3)c2-c2ccnc(N)n2)CC1,4.69,1.99,10.1,1.43,6.85,0.51,6.73,2.36,0.93,0.53
Fc1ccc(-c2cc(-c3c[nH]nc3-c3ccccn3)ccn2)cc1,5.88,6.32,8.49,5.14,7.44,1.96,2,6.72,8.44,2.06
N#Cc1c(NC(=O)CN2CCOCC2)sc2c1CCCC2,4.38,4.72,7.89,2.92,5.26,1.87,4.98,7.91,13,2.41
CCN1CCC(CC(=O)Nc2n[nH]c3nnc(-c4cccc(F)c4F)cc23)CC1,1.45,3.32,3.55,2.16,2.2,-1.66,-0.36,4.54,9.2,1.85
CC(C)COC(=O)c1ccc2c(c1)/C(=C/Nc1ccc(S(N)(=O)=O)cc1)C(=O)N2,4.2,2.35,24.3,0.51,20.4,2.14,4.37,-4.39,13.3,7.69
COc1ccc(-c2cc(-c3c[nH]nc3-c3ccccn3)ccn2)cc1,5.89,6.64,15.2,3.87,11.2,1.3,2.69,8.94,3.52,3.4

SMILES,inhibition [1] [%],inhibition [2] [%],inhibition [3] [%],inhibition [4] [%],inhibition [5] [%],inhibition [6] [%],inhibition [7] [%],inhibition [8] [%],inhibition [9] [%],inhibition [10] [%]
O=C(O[C@H]1CN[C@H](C#Cc2cc3ncnc(Nc4ccc(Cc5ccccc5)cc4)c3s2)C1)N1CCOCC1,0.57,0.85,4.14,0.33,3.75,-0.63,2.01,-1.3,4.56,-0.21
Nc1nc(-c2cccc(Cl)c2)c(-c2ccc3ncccc3n2)s1,6.22,7.27,16.1,5.14,13.2,2.09,7.21,6.65,7.33,2.01
CCn1c(-c2nonc2N)nc2cnc(Oc3cccc(NC(=O)c4ccc(N(C)C)cc4)c3)cc21,0.1,1.48,1.6,0.82,1.31,0.23,0.04,-1.57,-4.37,2.84
COc1ccc(-c2nn3ncccc3c2-c2ccnc(Nc3ccc4c(c3)OCCO4)n2)cc1,23.5,13.8,60.4,9.96,55.4,-0.06,12.9,-1.3,8.57,-0.81
CCn1c(-c2nonc2N)nc2c(C#CC(C)(C)O)ncc(OC3CCNCC3)c21,3.06,4.34,4.35,2.01,2.89,3.67,2.19,5.39,-3.51,3.1
COc1ccc2c(-c3ccnc(Nc4cccc(OC(F)(F)F)c4)n3)cnn2n1,4.46,7.95,9.21,3.18,7.1,1.44,2.89,4.94,15.7,5.85
CC(=O)NCc1cccc(C#Cc2cncnc2Nc2ccc(OCc3cccc(F)c3)c(Cl)c2)c1,0.67,-0.07,-0.62,-0.59,-1.18,0.61,2.93,4.9,1.83,-0.6
CN1CCC(n2cnc(-c3ccc(F)cc3)c2-c2ccnc(Nc3ccccc3)n2)CC1,1.97,4.88,23.3,2.82,13.9,0.46,6.83,-0.26,9.59,1.28
CNC(=O)c1cc(-c2ccc(F)cc2)cc(-c2ccc(S(=O)(=O)N3CCCC3)cc2)c1N,3.29,2.72,2.56,1.59,1.39,0.74,2.3,3.93,5.04,2.8
CNC(=O)c1cccc(C#Cc2cncnc2Nc2ccc(OCc3cccc(F)c3)c(Cl)c2)c1,0.16,3.69,5.89,2.02,2.83,1.54,2.26,3.13,5.11,-0.28
FC(F)(F)c1cccc(-c2nn3ncccc3c2-c2ccnc(Nc3ccc4c(c3)OCCO4)n2)c1,1.73,7.06,39.5,5.18,33.9,4.3,40,7.83,5.36,1.28
NS(=O)(=O)c1ccc(N/N=C2\C(=O)Nc3ccc4ncccc4c32)cc1,10.1,8.74,44.3,6.92,40,1.59,17.5,4.71,19.4,11.3
COc1ccc(CNC(=O)c2ccc(-c3cc(-c4nnc(C)o4)ccc3C)cc2)cc1,4.21,4.62,7.5,2.67,7.12,3.37,3.49,11.8,10.3,3.25
CC1=C(C(=O)Nc2cc(Cl)c3[nH]ncc3c2)C(c2ccc(C(F)(F)F)cc2)CC(=O)N1 (stereo not given),3.88,5.29,10.9,3.46,9.12,1.72,0.92,0.14,4.94,50.2
c1ccc(COc2ccc(Nc3ncnc4ccc(-c5ccco5)cc34)cc2)cc1,1.92,1.51,2.5,1.39,1.94,1.57,12.7,7.46,2.85,0.09
CS(=O)(=O)CCNCc1coc(-c2ccc3ncnc(Nc4ccc(OCc5ccccc5)cc4)c3c2)c1,11.4,3.61,8.56,3.96,6.66,5.03,29.9,9.58,9.58,2.22

# — ChEMBL document CHEMBL1961873, “Compounds: GSK PKIS; Assays: Nanosyn kinase panel” (2012)
